# In PubChem BioAssay (NCI):
# The panel holds about 83,000 compounds, 20% with a hit somewhere; the sample as a whole holds those more often.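 Growth was measured after 48 h exposure to one concentration of compound in 96-well plates. Values under 10 count as active.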 A number with no mark means an inactive call. Active and inactive are the calls of the source.
# Assays:
# Assay in all cases: NCI-60 one-dose screen, 48 h (100 = growth as untreated, 0 = no growth, -100 = all killed)
# T-47D breast = system: T-47D breast
# BT-549 breast = system: BT-549 breast
# MDA-MB-435 melanoma = system: MDA-MB-435 melanoma
# SW-620 colon = system: SW-620 colon
# MCF7 breast = system: MCF7 breast
# HCT-116 colon = system: HCT-116 colon
# HCC-2998 colon = system: HCC-2998 colon
# KM12 colon = system: KM12 colon
structure (smiles),measurement,setting,value
COc1ccc(C(=O)/C=C/c2ccc(OCc3ccc(Cl)cc3)cc2)cc1OC,growth,T-47D breast; 10 µM,73.8%
same,growth,T-47D breast; 100 µM,41.5%
same,growth,BT-549 breast; 10 µM,115%
same,growth,BT-549 breast; 100 µM,22%
same,growth,MDA-MB-435 melanoma; 10 µM,90.7%
same,growth,MDA-MB-435 melanoma; 100 µM,43.7%
same,growth,SW-620 colon; 10 µM,103%
same,growth,SW-620 colon; 100 µM,9.15% (active)
same,growth,MCF7 breast; 10 µM,84.2%
same,growth,MCF7 breast; 100 µM,9.31% (active)
same,growth,HCT-116 colon; 10 µM,90.2%
same,growth,HCT-116 colon; 100 µM,-25.8% (active)
same,growth,HCC-2998 colon; 10 µM,101%
same,growth,HCC-2998 colon; 100 µM,44%
same,growth,KM12 colon; 10 µM,90.7%
same,growth,KM12 colon; 100 µM,21.4%
CC(=O)/C=C/c1ccc(OCc2ccc(C(C)(C)C)cc2)cc1,growth,T-47D breast; 10 µM,52.8%
same,growth,T-47D breast; 100 µM,5.88% (active)
same,growth,BT-549 breast; 10 µM,103%
same,growth,BT-549 breast; 100 µM,21.3%
same,growth,MDA-MB-435 melanoma; 10 µM,78.4%
same,growth,MDA-MB-435 melanoma; 100 µM,39.5%
same,growth,SW-620 colon; 10 µM,72.1%
same,growth,SW-620 colon; 100 µM,38.6%
same,growth,MCF7 breast; 10 µM,66.6%
same,growth,MCF7 breast; 100 µM,41.8%
same,growth,HCT-116 colon; 10 µM,68.9%
same,growth,HCT-116 colon; 100 µM,25.3%
same,growth,HCC-2998 colon; 10 µM,92.1%
same,growth,HCC-2998 colon; 100 µM,86.8%
same,growth,KM12 colon; 10 µM,82.9%
same,growth,KM12 colon; 100 µM,32.1%
COc1ccc(Nc2nn3c(SCC(=O)c4ccc(C)cc4)nnc3s2)cc1,growth,T-47D breast; 10 µM unless noted,73.2%
same,growth,BT-549 breast; 10 µM unless noted,92.2%
same,growth,MDA-MB-435 melanoma; 10 µM unless noted,105%
same,growth,SW-620 colon; 10 µM unless noted,98.1%
same,growth,MCF7 breast; 10 µM unless noted,91.8%
same,growth,HCT-116 colon; 10 µM unless noted,106%
same,growth,HCC-2998 colon; 10 µM unless noted,111%
same,growth,KM12 colon; 10 µM unless noted,97.3%
COc1cc(/C=C2/C=C(c3ccc(C(C)(C)C)cc3)N(CCc3ccc(S(N)(=O)=O)cc3)C2=O)cc(OC)c1OC,growth,T-47D breast; 10 µM unless noted,18.2%
same,growth,BT-549 breast; 10 µM unless noted,48.1%
same,growth,MDA-MB-435 melanoma; 10 µM unless noted,52.8%
same,growth,SW-620 colon; 10 µM unless noted,63.3%
same,growth,MCF7 breast; 10 µM unless noted,13.1%
same,growth,HCT-116 colon; 10 µM unless noted,23.5%
same,growth,HCC-2998 colon; 10 µM unless noted,32.2%
same,growth,KM12 colon; 10 µM unless noted,43.8%
COc1cc2cc(NCc3ccncc3)nc(C)c2cc1OC,growth,T-47D breast; 10 µM unless noted,71.2%
same,growth,BT-549 breast; 10 µM unless noted,77.9%
same,growth,MDA-MB-435 melanoma; 10 µM unless noted,106%
same,growth,SW-620 colon; 10 µM unless noted,107%
same,growth,MCF7 breast; 10 µM unless noted,93.4%
same,growth,HCT-116 colon; 10 µM unless noted,93.1%
same,growth,HCC-2998 colon; 10 µM unless noted,106%
same,growth,KM12 colon; 10 µM unless noted,109%
Nc1ncc(-c2ccc3ncnc(N4CCc5ccc(Cl)cc54)c3c2)cc1C(F)(F)F,growth,T-47D breast; 10 µM unless noted,12%
same,growth,BT-549 breast; 10 µM unless noted,-2.6% (active)
same,growth,MDA-MB-435 melanoma; 10 µM unless noted,13.7%
same,growth,SW-620 colon; 10 µM unless noted,34.8%
same,growth,MCF7 breast; 10 µM unless noted,7.34% (active)
same,growth,HCT-116 colon; 10 µM unless noted,23.3%
same,growth,HCC-2998 colon; 10 µM unless noted,22.3%
same,growth,KM12 colon; 10 µM unless noted,13.4%
Cc1ccc(-c2nc3nc(-c4ccccc4)nc(N4CCCNCC4)c3o2)cc1,growth,T-47D breast; 10 µM unless noted,-45% (active)
same,growth,BT-549 breast; 10 µM unless noted,18%
same,growth,MDA-MB-435 melanoma; 10 µM unless noted,-83.1% (active)
same,growth,SW-620 colon; 10 µM unless noted,-57.5% (active)
same,growth,MCF7 breast; 10 µM unless noted,-78.4% (active)
same,growth,HCT-116 colon; 10 µM unless noted,-71.4% (active)
same,growth,HCC-2998 colon; 10 µM unless noted,-74.9% (active)
same,growth,KM12 colon; 10 µM unless noted,-92.3% (active)
C=C(CN1CC=CCC1)[C@@H]1CC[C@]2(COC(C)=O)CC[C@]3(C)[C@H](CC[C@@H]4[C@@]5(C)CC[C@H](O)C(C)(C)[C@@H]5CC[C@]43C)[C@@H]12,growth,T-47D breast; 10 µM unless noted,78.7%
same,growth,BT-549 breast; 10 µM unless noted,106%
same,growth,MDA-MB-435 melanoma; 10 µM unless noted,99.2%
same,growth,SW-620 colon; 10 µM unless noted,97.4%
same,growth,MCF7 breast; 10 µM unless noted,90.4%
same,growth,HCT-116 colon; 10 µM unless noted,93.6%
same,growth,HCC-2998 colon; 10 µM unless noted,112%
same,growth,KM12 colon; 10 µM unless noted,106%
N#C/C(=C\c1ccc(Br)cc1)n1nnc2c(F)cccc21,growth,T-47D breast; 10 µM unless noted,14.2%
same,growth,BT-549 breast; 10 µM unless noted,12%
same,growth,MDA-MB-435 melanoma; 10 µM unless noted,-26.8% (active)
same,growth,SW-620 colon; 10 µM unless noted,-22.1% (active)
same,growth,MCF7 breast; 10 µM unless noted,12.7%
same,growth,HCT-116 colon; 10 µM unless noted,-27.5% (active)
same,growth,HCC-2998 colon; 10 µM unless noted,-38.4% (active)
same,growth,KM12 colon; 10 µM unless noted,4.37% (active)
CCCc1cc(C(N)=S)ccn1,growth,T-47D breast; 10 µM unless noted,105%
same,growth,BT-549 breast; 10 µM unless noted,98.1%
same,growth,MDA-MB-435 melanoma; 10 µM unless noted,105%
same,growth,SW-620 colon; 10 µM unless noted,107%
same,growth,MCF7 breast; 10 µM unless noted,108%
same,growth,HCT-116 colon; 10 µM unless noted,95.8%
same,growth,HCC-2998 colon; 10 µM unless noted,108%
COc1ccc(/C=C/C(=O)c2cc3c(N)c(C(=O)Nc4ccccc4Cl)sc3nc2C)cc1,growth,T-47D breast; 10 µM unless noted,30.3%
same,growth,BT-549 breast; 10 µM unless noted,59%
same,growth,MDA-MB-435 melanoma; 10 µM unless noted,-61.6% (active)
same,growth,SW-620 colon; 10 µM unless noted,48.1%
same,growth,MCF7 breast; 10 µM unless noted,17.2%
same,growth,HCT-116 colon; 10 µM unless noted,59%
same,growth,HCC-2998 colon; 10 µM unless noted,51.3%
same,growth,KM12 colon; 10 µM unless noted,51.6%
CN1C(=O)/C(=C/c2ccc(C(=O)Nc3ncc(Cc4ccccc4Cl)s3)cc2)SC1=S,growth,T-47D breast; 10 µM unless noted,63.4%
same,growth,BT-549 breast; 10 µM unless noted,69.5%
same,growth,MDA-MB-435 melanoma; 10 µM unless noted,-18.5% (active)
same,growth,SW-620 colon; 10 µM unless noted,62%
same,growth,MCF7 breast; 10 µM unless noted,61.8%
same,growth,HCT-116 colon; 10 µM unless noted,63.6%
same,growth,HCC-2998 colon; 10 µM unless noted,77.5%
same,growth,KM12 colon; 10 µM unless noted,46.1%
Cc1ccc(Nc2nc(-c3cc(O)c(C)c(C)c3O)cs2)cc1,growth,T-47D breast; 10 µM unless noted,35.5%
same,growth,BT-549 breast; 10 µM unless noted,98.1%
same,growth,MDA-MB-435 melanoma; 10 µM unless noted,66.4%
same,growth,SW-620 colon; 10 µM unless noted,111%
same,growth,MCF7 breast; 10 µM unless noted,71.9%
same,growth,HCT-116 colon; 10 µM unless noted,105%
same,growth,HCC-2998 colon; 10 µM unless noted,112%
same,growth,KM12 colon; 10 µM unless noted,60.9%
